Our source for the growth inhibition values is PubChem BioAssay (NCI).

Test [1] in a line: NCI Yeast Anticancer Drug Screen. Data for the rad50 strain (AID 155).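 Further: 0% = growth of vehicle-only cultures of the same strain.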 The settings on record: S. cerevisiae rad50 strain growth inhibition; at 50.0 µM; hits give high values. The method in brief: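 Growth of the mutant yeast was measured after compound exposure and referenced to vehicle-treated cultures.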
Test [2] is described as follows: NCI Yeast Anticancer Drug Screen. Data for the mec2-1 strain (AID 157). The settings on record: S. cerevisiae mec2-1 strain, at 50.0 µM, hits give high values. A digest of the protocol: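 Each compound was tested on mec2-1 yeast, a strain altered in DNA damage repair or cell cycle control. Growth inhibition is reported relative to vehicle.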
A short description of test [3]: NCI Yeast Anticancer Drug Screen. Data for the sgs1 mgt1 strain (AID 161).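 Further: 0% = growth of cultures given vehicle only.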 The settings on record: S. cerevisiae sgs1 mgt1 strain, at 50.0 µM, hits give high values. The method in brief: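 Mutant yeast exposed to compound; growth scored against vehicle-only wells.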
Test [4] is described as follows: NCI Yeast Anticancer Drug Screen. Data for the cln2 rad14 strain (AID 165).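 Further: 0% = growth equal to vehicle treated cultures.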 As to conditions: S. cerevisiae cln2 rad14 strain, at 50.0 µM, hits give high values. A digest of the protocol: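 Test compounds were added to cln2 rad14 yeast cultures; inhibition of growth was then determined by comparison with vehicle treatment.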
Test [5] can be described thus: NCI Yeast Anticancer Drug Screen. Data for the bub3 strain (AID 167). As to conditions: S. cerevisiae bub3 mutant strain, at 50.0 µM, hits give high values. A digest of the protocol: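 Whole-cell yeast assay. The mutant strain was incubated with compounds, and growth inhibition was determined by comparison with vehicle-treated cells.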
The nature of test [6]: NCI Yeast Anticancer Drug Screen. Data for the mlh1 rad18 strain (AID 175). The settings on record: S. cerevisiae mlh1 rad18 strain growth inhibition; at 50.0 µM; hits give high values. A digest of the protocol:
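Inhibition values reflect reduced growth of mutant yeast versus vehicle-treated controls following compound exposure; the mutations affect DNA damage repair.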

About 79,000 compounds went through this panel and 15% of them were active in at least one assay; those are over-represented in the sample as a whole. Unmarked numbers belong to inactive results. Activity calls are given as the source filed them. No stated cut-off is given here; in the data, active means growth inhibition above about 70%; inactive means the rest.

On to `N#Cc1c(-c2ccc(Cl)cc2)cn2c1[nH]c(=O)c1c3c(sc12)CCCC3`, for which the growth inhibition in test [1] was 13.2%; in test [2], 10.2%; in test [3], 0.15%; in test [4], -6.8%; in test [5], -4.25%; in test [6] it was 1.35%.
For the molecule `COc1ccc(N2C(=O)C(C)SC23C(=O)Nc2ccccc23)cc1` (configuration not stated), the growth inhibition in test [1] is 13.6%; in test [2] it was 20.4%; in test [3], 5.75%; in test [4] it was 2.5%; in test [5] it was 4.75%; in test [6], 18.8%.
In the case of `CC1(C)CS(=O)(=O)C(=O)N1CCC(=O)O`, the growth inhibition is 9.8% in test [1]; 15.4% in test [2]; 7.8% in test [3]; 3.85% in test [4]; 6.45% in test [5]; 24.9% in test [6].
For `CN1CCCCC1CCO` (configuration not stated), the growth inhibition in test [1] was -1.4%; in test [2], 6.7%; in test [3], -11.2%; in test [4], 15.9%; in test [5], 3.25%; in test [6], 14.1%.
Take `N#Cc1c(N2CCCC2)ncn(Cc2ccccc2)c1=S`: the growth inhibition in test [1] is -10.9%; in test [2] it was -15.1%; in test [3] it was -8.4%; in test [4] it was -25.1%; in test [5] it was -5.1%; in test [6] it was -0.2%.
As for `CCCCCCCc1ccc(N=Cc2ccc(OCCC)cc2)cc1`, the growth inhibition in test [1] was 98.8% (active); in test [2], 99.3% (active); in test [3] it was 98.9% (active); in test [4], 99% (active); in test [5], 97.7% (active); in test [6] it was 99.2% (active).
`O=C1C[CH]([Ge](=[O])[O][Ge](=[O])[CH]2CC(=O)NC(=O)N2)NC(=O)N1` (configuration not stated): the growth inhibition in test [1] was 43.9%; in test [2], 18.2%; in test [3], 25.1%; in test [4], 16.6%; in test [5], -5.3%; in test [6], 22.1%.
For `CCCCSc1nc2c(=O)[nH][nH]c(=O)c2n1Cc1ccccc1`, the growth inhibition is 11.9% in test [1]; 3.45% in test [2]; 23.2% in test [3]; 14.7% in test [4]; -0.8% in test [5]; 1.5% in test [6].
For the molecule `CCCCCCCSC#N`, the growth inhibition in test [1] was -7.6%; in test [2], 20.9%; in test [3], -1.9%; in test [4], -22.4%; in test [5] it was 9.75%; in test [6], 29.6%.
Consider `NC(=O)N/N=C/c1cccc(O)c1O`, for which the growth inhibition was 6% in test [1]; -6.2% in test [2]; -24.7% in test [3]; -10.2% in test [4]; -2.9% in test [5]; 5.75% in test [6].
In the case of `O=[N+]([O-])C1CC(O)C(O)CC1c1ccc2c(c1)OCO2` (configuration not stated), the growth inhibition in test [1] is 11.1%; in test [2] it was 7.25%; in test [3], 1.7%; in test [4], 3.05%; in test [5] it was 1.95%; in test [6] it was 3.7%.
As for `NNC(=O)c1cccc(C(=O)NN)n1`, the growth inhibition was 6.25% in test [1]; 4.9% in test [2]; 8.55% in test [3]; 5.85% in test [4]; 31.1% in test [5]; 15.1% in test [6].
With `N#Cc1ncn(CCO)c1N`, the growth inhibition in test [1] was 8.7%; in test [2], -22.4%; in test [3], 3.3%; in test [4] it was 3.9%; in test [5] it was -3.95%; in test [6], -43.5%.
Regarding `O=C(Nc1ccc(Cl)cc1)c1cc2cc(N=Nc3ccc(Br)cc3)ccc2oc1=O`, the growth inhibition is -18.1% in test [1]; 9.75% in test [2]; -13.3% in test [3]; -1.65% in test [4]; -23.9% in test [5]; -6.65% in test [6].
`O=c1/c(=C/c2ccc(Cl)cc2Cl)sc2nc3ccccc3n12`: the growth inhibition in test [1] was 4.1%; in test [2], -23.4%; in test [3], -0.15%; in test [4], -12.8%; in test [5], -22.5%; in test [6], -7.45%.
For `OCCOc1ccc(C(Cc2ccccc2)N(CCO)CCO)cc1` (configuration not stated), the growth inhibition is -10.1% in test [1]; 2.15% in test [2]; 7.5% in test [3]; -12.6% in test [4]; 4.7% in test [5]; -1.45% in test [6].
In the case of `O=N[C@@H]1CCC[C@H](Cl)C1`, the growth inhibition in test [1] is 3.95%; in test [2], -6.65%; in test [3], -0.1%; in test [4] it was 17.2%; in test [5] it was 5.75%; in test [6], 15.6%.
`N[C@@H]1c2c(csc2Br)C(=O)[C@@H]1O`: the growth inhibition was -5.25% in test [1]; -6.55% in test [2]; 13.3% in test [3]; -6.8% in test [4]; 0.8% in test [5]; -14.6% in test [6].
For the molecule `O=C(OCc1ccccc1)C1(O)CCCCC1`, the growth inhibition is -5.6% in test [1]; -16.2% in test [2]; -6.25% in test [3]; -2.7% in test [4]; -5% in test [5]; -7.4% in test [6].
Regarding `[Cl][Pd][Cl].[NH-]CC1(C[NH-])CCCCC1`, the growth inhibition in test [1] is 3.5%; in test [2], -1.1%; in test [3], 3.75%; in test [4], -64.2%; in test [5], 7.7%; in test [6] it was 5.95%.
Consider `COc1cc([C@@H]2c3cc4c(cc3[C@H](OC(=O)CCCC(=O)O)[C@H]3COC(=O)[C@H]23)OCO4)cc(OC)c1OC`, for which the growth inhibition in test [1] is 26.2%; in test [2], 23.2%; in test [3], 38.5%; in test [4], 32.3%; in test [5] it was 10.9%; in test [6], 33.6%.
`COc1c(NC(=O)Nc2ccc(F)c([N+](=O)[O-])c2)cccc1[N+](=O)[O-]`: the growth inhibition in test [1] is 7.85%; in test [2], 22.1%; in test [3] it was 10%; in test [4] it was 2.8%; in test [5], 20.1%; in test [6] it was 27.8%.
As to `O=[N+]([O-])c1ccc(/C=N\N=C\c2ccco2)cc1`, the growth inhibition in test [1] is 1.85%; in test [2], 16.8%; in test [3], -4.35%; in test [4] it was -50.1%; in test [5], -9.9%; in test [6], 4.95%.
For the molecule `CC(C)(C)c1cc(CCCCCCCC2(CCCCCCCc3cc(C(C)(C)C)cc(C(C)(C)C)c3)OC(COCCOCCCCCC#N)C(COCCOCCCCCC#N)O2)cc(C(C)(C)C)c1` (configuration not stated), the growth inhibition in test [1] is 24.6%; in test [2], -6.5%; in test [3], -1.5%; in test [4], -18%; in test [5], 0%; in test [6], 9.6%.
For `O=C(Nc1ccccc1CCl)Nc1ccccc1CCl`, the growth inhibition is -30.9% in test [1]; -26.4% in test [2]; -15.8% in test [3]; 0.7% in test [4]; -23.2% in test [5]; -28.8% in test [6].
With `Cc1ccccc1N1C(=O)C2CC=CCC2C1=O` (configuration not stated), the growth inhibition in test [1] is -13.3%; in test [2] it was 0.25%; in test [3] it was 12.2%; in test [4], -34.8%; in test [5], -14.4%; in test [6], -21.6%.
On to `CC1(C)CCCCC1/C=C/C(CC(O)(C(F)(F)F)C(F)(F)F)=N\Nc1ccc([N+](=O)[O-])cc1[N+](=O)[O-]` (configuration not stated), for which the growth inhibition is 15.1% in test [1]; 9.1% in test [2]; 4.65% in test [3]; 18.1% in test [4]; 16.1% in test [5]; 26.6% in test [6].
`O=CNc1cccc2c(=O)[nH][nH]c(=O)c12`: the growth inhibition is -21.9% in test [1]; -46.8% in test [2]; -56.6% in test [3]; 18.1% in test [4]; -26.1% in test [5]; -39.1% in test [6].
Take `CC(=O)Nc1cnc2ccccc2c1`: the growth inhibition in test [1] was 9.65%; in test [2], -0.4%; in test [3], 7.1%; in test [4], -2.8%; in test [5], 4.6%; in test [6], -15.7%.
With `Cc1ccc(S(=O)(=O)NN(C)C(=O)c2ccccc2)cc1`, the growth inhibition is -5.95% in test [1]; -0.75% in test [2]; 3.05% in test [3]; -25.2% in test [4]; 22.8% in test [5]; -9.05% in test [6].
Take `COC1OC(CCl)C(Cl)C(OC)C1OC` (configuration not stated): the growth inhibition in test [1] is -9.1%; in test [2] it was -1.1%; in test [3], 5.6%; in test [4] it was -1.5%; in test [5], -2.5%; in test [6], 14.4%.
Turning to `COC(=O)C1=C(C)C(=O)[C@]23C(CCCC[C@H]12)C(=O)[C@H](C(=O)OC)C3C` (some centres not stated), the growth inhibition in test [1] is -19.7%; in test [2], -31.2%; in test [3] it was -11%; in test [4], -20.9%; in test [5], -13.9%; in test [6] it was 16.1%.
For `O/N=C/c1ccc(O)c(O)c1`, the growth inhibition is 16.4% in test [1]; -7.35% in test [2]; -4.05% in test [3]; -0.7% in test [4]; 10.8% in test [5]; 4.75% in test [6].
As for `CN(C)c1ccc(/C=C\C(O)c2ccccc2)cc1` (configuration not stated), the growth inhibition was 22.7% in test [1]; 11.3% in test [2]; 32.2% in test [3]; 7.6% in test [4]; 2.55% in test [5]; 42% in test [6].
For `CCOC(=O)c1nc(SC)sc1NC(=O)c1ccc([N+](=O)[O-])cc1`, the growth inhibition in test [1] was -11%; in test [2], -24.8%; in test [3] it was -30.8%; in test [4], 27.1%; in test [5], -14.7%; in test [6], -21.6%.
Regarding `COc1ccc(C(O)(c2ccccc2)c2nccc3ccccc23)cc1` (configuration not stated), the growth inhibition was 6.6% in test [1]; 3.75% in test [2]; 30.4% in test [3]; 1.45% in test [4]; 10.3% in test [5]; -9.4% in test [6].
On to `[N-]=[N+]=NC(=O)c1cnn(-c2ccccc2)c1N`, for which the growth inhibition in test [1] is 9.65%; in test [2], 18.9%; in test [3] it was 9.4%; in test [4], -27.4%; in test [5], 14.6%; in test [6], 2.2%.
